Results as given in PubChem BioAssay (NCI).
The panel holds about 79,000 compounds, 15% with a hit somewhere; the sample as a whole holds those more often. Active and inactive are the calls of the source. Rule as the data show it: active = growth inhibition above about 70%; inactive = the rest.

How the values were obtained:
[1] = NCI Yeast Anticancer Drug Screen. Data for the rad52 strain (AID 147);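 also: 0% = growth of vehicle-treated control cultures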; settings: S. cerevisiae rad52 mutant growth inhibition, active compounds read high
How it was run: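 Growth of repair-deficient yeast cells was compared between compound-treated and vehicle-treated cultures to give percent inhibition.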

[2] = NCI Yeast Anticancer Drug Screen. Data for the wt1 strain (AID 149);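 also: 0% = growth of vehicle-treated wt1 cultures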; settings: S. cerevisiae wt1 strain (SPY 50644) growth inhibition, active compounds read high
How it was run: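 Growth inhibition read against vehicle controls after compound exposure of the wt1 yeast strain.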

[3] = NCI Yeast Anticancer Drug Screen. Data for the rad50EPP+ strain (AID 151);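 also: 0% = growth of vehicle-treated control cultures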; settings: S. cerevisiae rad50 mutant strain, active compounds read high
How it was run: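 Measured: growth inhibition of rad50EPP+ yeast. Reference: vehicle-treated controls. Screen uses strains with defined genetic alterations in DNA damage repair or cell cycle control.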

[4] = NCI Yeast Anticancer Drug Screen. Data for the mgt1 strain (AID 153); settings: S. cerevisiae mgt1 mutant growth inhibition, active compounds read high
How it was run: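 Compounds were applied to mgt1 mutant yeast, and growth was then compared against vehicle-treated control cultures to give percent inhibition.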

[5] = NCI Yeast Anticancer Drug Screen. Data for the rad50 strain (AID 155);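 also: 0% = growth of vehicle-only cultures of the same strain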; settings: S. cerevisiae rad50 strain growth inhibition, active compounds read high
How it was run: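 Readout: growth inhibition relative to vehicle-treated cultures. Compound exposure was carried out in a genetically defined yeast strain deficient in DNA damage repair.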

[6] = NCI Yeast Anticancer Drug Screen. Data for the mec2-1 strain (AID 157); settings: S. cerevisiae mec2-1 strain, active compounds read high
How it was run: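 Compounds were applied to mec2-1 yeast cells. Their growth was then compared with that of vehicle-treated cultures to give growth inhibition.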

[7] = NCI Yeast Anticancer Drug Screen. Data for the rad14 strain (AID 159);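 also: 0% = growth of vehicle-treated control cultures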; settings: S. cerevisiae rad14 strain growth inhibition, active compounds read high
How it was run: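 Growth inhibition vs vehicle controls; genetically altered yeast strain (DNA damage repair defect) treated with test compounds.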

[8] = NCI Yeast Anticancer Drug Screen. Data for the sgs1 mgt1 strain (AID 161);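 also: 0% = growth of cultures given vehicle only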; settings: S. cerevisiae sgs1 mgt1 strain, active compounds read high
How it was run: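 Percent growth inhibition was derived by comparing compound-exposed mutant yeast with vehicle-exposed cultures. The strain carries alterations in DNA damage repair.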

[9] = NCI Yeast Anticancer Drug Screen. Data for the CLN2oe strain (AID 163);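 also: 0% = growth of vehicle-only control cultures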; settings: S. cerevisiae CLN2oe strain, active compounds read high
How it was run: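 Cells of an engineered yeast line with disturbed cell-cycle regulation are treated with compound. Inhibition of growth is then calculated relative to the vehicle-treated reference.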

[10] = NCI Yeast Anticancer Drug Screen. Data for the cln2 rad14 strain (AID 165);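 also: 0% = growth equal to vehicle treated cultures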; settings: S. cerevisiae cln2 rad14 strain, active compounds read high
How it was run: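 Strain: cln2 rad14 yeast, altered in cell cycle control and DNA damage repair. Read-out: growth inhibition vs vehicle.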

[11] = NCI Yeast Anticancer Drug Screen. Data for the bub3 strain (AID 167); settings: S. cerevisiae bub3 mutant strain, active compounds read high
How it was run: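 Readout: yeast growth inhibition, expressed relative to vehicle-only wells. The test organism is a mutant strain from a panel with lesions in DNA repair or checkpoint genes.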

[12] = NCI Yeast Anticancer Drug Screen. Data for the wt2 strain (AID 169);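 also: 0% = growth of vehicle-treated yeast cultures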; settings: S. cerevisiae wt2 strain growth inhibition, active compounds read high
How it was run: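 Growth of compound-treated yeast is measured and expressed as inhibition relative to vehicle-only controls.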

[13] = NCI Yeast Anticancer Drug Screen. Data for the mlh1 strain (AID 171);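 also: 0% = growth of vehicle-treated control cultures of the same strain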; settings: S. cerevisiae mlh1 strain growth inhibition, active compounds read high
How it was run: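 Test agents were incubated with yeast bearing a defined DNA damage repair or cell cycle control alteration; values are growth inhibition normalised to vehicle-treated cultures.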

[14] = NCI Yeast Anticancer Drug Screen. Data for the sgs1 strain (AID 173);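 also: 0% = growth of vehicle-only control cultures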; settings: S. cerevisiae sgs1 mutant, active compounds read high
How it was run: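 Strain with an altered DNA repair or cell cycle pathway exposed to compound. Growth then measured. Value = inhibition versus vehicle control.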

[15] = NCI Yeast Anticancer Drug Screen. Data for the mlh1 rad18 strain (AID 175); settings: S. cerevisiae mlh1 rad18 strain growth inhibition, active compounds read high
How it was run: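 A repair-deficient yeast strain is exposed to test compound, and growth is scored relative to vehicle-treated controls.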

[16] = NCI Yeast Anticancer Drug Screen. Data for the rad18 strain (AID 177); settings: S. cerevisiae rad18 mutant growth inhibition, active compounds read high
How it was run: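 DNA-repair-defective yeast; compound treatment; growth inhibition scored against vehicle.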

[17] = at 5.0 µM (retest, dose inferred, filed as 0.5)
[18] = at 50.0 µM (retest, dose inferred, filed as 5.0)

Measured: growth inhibition

CN(C)N=Nc1ccccc1C(=O)NC#N
active: [1]; at 11.0 µM 83% | [1]; at 33.0 µM 98% | [1]; at 100.0 µM 98% | [2]; at 11.0 µM 97% | [2]; at 33.0 µM 98% | [2]; at 100.0 µM 99% | [3]; at 33.0 µM 98% | [3]; at 100.0 µM 98% | [4]; at 11.0 µM 98% | [4]; at 33.0 µM 99% | [4]; at 100.0 µM 98% | [5]; at 11.0 µM 97% | [5]; at 33.0 µM 98% | [5]; [18] 98% | [5]; at 50.0 µM 90% | [5]; at 100.0 µM 94% | [6]; at 11.0 µM 97% | [6]; at 33.0 µM 99% | [6]; [18] 99% | [6]; at 50.0 µM 91.5% | [6]; at 100.0 µM 95% | [7]; at 11.0 µM 75% | [7]; at 33.0 µM 98% | [7]; at 100.0 µM 96% | [8]; at 50.0 µM 91.5% | [9]; at 11.0 µM 98% | [9]; at 33.0 µM 99% | [9]; at 100.0 µM 99% | [10]; at 50.0 µM 89.8% | [11]; at 11.0 µM 98% | [11]; at 33.0 µM 99% | [11]; [18] 77% | [11]; at 50.0 µM 90.2% | [11]; at 100.0 µM 99% | [12]; at 11.0 µM 98% | [12]; at 33.0 µM 99% | [12]; at 100.0 µM 99% | [13]; at 11.0 µM 93% | [13]; at 33.0 µM 99% | [13]; at 100.0 µM 98% | [14]; at 11.0 µM 98% | [14]; at 33.0 µM 98% | [14]; at 100.0 µM 99% | [15]; [18] 98% | [15]; at 50.0 µM 89.4% | [16]; at 11.0 µM 97% | [16]; at 33.0 µM 99% | [16]; at 100.0 µM 95%
inactive: [1]; at 1.2 µM 8% | [1]; at 3.7 µM 0% | [2]; at 1.2 µM -8% | [2]; at 3.7 µM -2% | [3]; at 1.2 µM 7% | [3]; at 3.7 µM 0% | [3]; at 11.0 µM 13% | [4]; at 1.2 µM -1% | [4]; at 3.7 µM 20% | [5]; at 1.2 µM -5% | [5]; at 3.7 µM -14% | [5]; [17] 18% | [6]; at 1.2 µM -12% | [6]; at 3.7 µM 0% | [6]; [17] 8% | [7]; at 1.2 µM -17% | [7]; at 3.7 µM -14% | [8]; [17] 36% | [8]; [18] 53% | [9]; at 1.2 µM 23% | [9]; at 3.7 µM 22% | [10]; [17] 35% | [10]; [18] 67% | [11]; at 1.2 µM 13% | [11]; at 3.7 µM 10% | [11]; [17] 39% | [12]; at 1.2 µM -8% | [12]; at 3.7 µM -1% | [13]; at 1.2 µM 1% | [13]; at 3.7 µM 4% | [14]; at 1.2 µM -6% | [14]; at 3.7 µM -24% | [15]; [17] 5% | [16]; at 1.2 µM 12% | [16]; at 3.7 µM 5%

CCc1c[n+]([O-])c(C)cc1[N+](=O)[O-]
inactive: [1]; at 1.2 µM 2% | [1]; at 3.7 µM 7% | [1]; at 11.0 µM 21% | [1]; at 33.0 µM 57% | [2]; at 1.2 µM 0% | [2]; at 3.7 µM -1% | [2]; at 11.0 µM 0% | [2]; at 33.0 µM -1% | [2]; at 100.0 µM 13% | [3]; at 1.2 µM -1% | [3]; at 3.7 µM 6% | [3]; at 11.0 µM 25% | [3]; at 33.0 µM 55% | [4]; at 1.2 µM -2% | [4]; at 3.7 µM -2% | [4]; at 11.0 µM -2% | [4]; at 33.0 µM 17% | [4]; at 100.0 µM 22% | [5]; at 1.2 µM 1% | [5]; at 3.7 µM 6% | [5]; [17] 17% | [5]; at 11.0 µM 18% | [5]; at 33.0 µM 53% | [6]; at 1.2 µM -2% | [6]; at 3.7 µM 1% | [6]; [17] -6% | [6]; at 11.0 µM 2% | [6]; at 33.0 µM 27% | [6]; at 50.0 µM 14.9% | [7]; at 1.2 µM 5% | [7]; at 3.7 µM 12% | [7]; at 11.0 µM 48% | [8]; [17] 45% | [9]; at 1.2 µM -2% | [9]; at 3.7 µM -4% | [9]; at 11.0 µM -5% | [9]; at 33.0 µM -14% | [9]; at 100.0 µM -2% | [10]; [17] 21% | [11]; at 1.2 µM -4% | [11]; at 3.7 µM -8% | [11]; [17] 8% | [11]; at 11.0 µM -14% | [11]; at 33.0 µM -20% | [11]; [18] 52% | [11]; at 50.0 µM -29.3% | [11]; at 100.0 µM -2% | [12]; at 1.2 µM 0% | [12]; at 3.7 µM 0% | [12]; at 11.0 µM 2% | [12]; at 33.0 µM 5% | [12]; at 100.0 µM 21% | [13]; at 1.2 µM -1% | [13]; at 3.7 µM -1% | [13]; at 11.0 µM 3% | [13]; at 33.0 µM 7% | [13]; at 100.0 µM 29% | [14]; at 1.2 µM 10% | [14]; at 3.7 µM 31% | [14]; at 11.0 µM 63% | [15]; [17] 58% | [15]; at 50.0 µM 65.9% | [16]; at 1.2 µM 56%
active: [1]; at 100.0 µM 90% | [3]; at 100.0 µM 85% | [5]; [18] 94% | [5]; at 50.0 µM 73.7% | [5]; at 100.0 µM 87% | [6]; [18] 77% | [6]; at 100.0 µM 92% | [7]; at 33.0 µM 94% | [7]; at 100.0 µM 98% | [8]; [18] 95% | [8]; at 50.0 µM 87.5% | [10]; [18] 94% | [10]; at 50.0 µM 88.2% | [14]; at 33.0 µM 85% | [14]; at 100.0 µM 93% | [15]; [18] 96% | [16]; at 3.7 µM 86% | [16]; at 11.0 µM 92% | [16]; at 33.0 µM 95% | [16]; at 100.0 µM 95%
